PubChem BioAssay AID1159580 (chemical genetic matrix, 2015)
About 2,000 (36%) of roughly 5,500 compounds were called active. Inconclusive results (about 18%) are left out. Cut-off read from the data, not from the text of the source: active = normalized growth mostly below about 0.91 (no sharp cut-off); inconclusive = no clear call, values can overlap the other calls; inactive = mostly above about 0.92. This is one part of the list.

Experiment: chemical genetic growth profiling, strain panel (AID 1159580);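 note: tested at 20 µM; growth read once vehicle control cultures reached saturation at 30 °C; 1 = growth at the plate median or of vehicle wells; lower values mean less growth of the strain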
Conditions: growth OD
[1] = S. cerevisiae deletion strains, locus YAL013W, strain DEP1, active compounds read low
[2] = S. cerevisiae deletion strains, locus YGR078C, strain PAC10, active compounds read low
[3] = S. cerevisiae deletion strains, locus YJR075W, strain HOC1, active compounds read low
[4] = S. cerevisiae deletion strains, locus YNL322C, strain KRE1, active compounds read low
[5] = S. cerevisiae deletion strains, locus YPL055C, strain LGE1, active compounds read low

Measured: normalized growth

NCCc1cccc(O)c1
inactive: [1] 1.01 | S. cerevisiae deletion strains, locus YBR021W, strain FUR4, active compounds read low 0.972 | S. cerevisiae deletion strains, locus YBR229C, strain ROT2, active compounds read low 0.983 | S. cerevisiae deletion strains, locus YCL029C, strain bik1, active compounds read low 0.981 | S. cerevisiae deletion strains, locus YDL035C, strain GPR1, active compounds read low 1.01 | S. cerevisiae deletion strains, locus YDL074C, strain BRE1, active compounds read low 1.01 | S. cerevisiae deletion strains, locus YDL101C, strain DUN1, active compounds read low 0.985 | S. cerevisiae deletion strains, locus YDL134C, strain PPH21, active compounds read low 0.984 | S. cerevisiae deletion strains, locus YDL185W, strain tfp1, active compounds read low 0.989 | S. cerevisiae deletion strains, locus YDL192W, strain arf1, active compounds read low 0.979 | S. cerevisiae deletion strains, locus YDR101C, strain arx1, active compounds read low 0.985 | S. cerevisiae deletion strains, locus YDR150W, strain NUM1, active compounds read low 1 | S. cerevisiae deletion strains, locus YDR162C, strain NBP2, active compounds read low 0.996 | S. cerevisiae deletion strains, locus YDR318W, strain mcm21, active compounds read low 0.983 | S. cerevisiae deletion strains, locus YDR388W, active compounds read low 0.981 | S. cerevisiae deletion strains, locus YDR502C, strain sam2, active compounds read low 0.992 | S. cerevisiae deletion strains, locus YEL061C, strain CIN8, active compounds read low 0.994 | S. cerevisiae deletion strains, locus YER110C, active compounds read low 0.985 | S. cerevisiae deletion strains, locus YER155C, strain BEM2, active compounds read low 0.951 | S. cerevisiae deletion strains, locus YER167W, strain BCK2, active compounds read low 0.982 | S. cerevisiae deletion strains, locus YGL078C, strain dbp3, active compounds read low 0.989 | S. cerevisiae deletion strains, locus YGL086W, strain mad1, active compounds read low 0.976 | S. cerevisiae deletion strains, locus YGL248W, strain PDE1, active compounds read low 0.982 | [2] 1 | S. cerevisiae deletion strains, locus YGR135W, strain pre9, active compounds read low 0.982 | S. cerevisiae deletion strains, locus YGR229C, strain SMI1, active compounds read low 1.05 | S. cerevisiae deletion strains, locus YGR252W, strain gcn5, active compounds read low 0.952 | S. cerevisiae deletion strains, locus YHR030C, strain SLT2, active compounds read low 0.994 | S. cerevisiae deletion strains, locus YHR079C, strain IRE1 (second series), active compounds read low 0.986 | S. cerevisiae deletion strains, locus YHR094C, strain hxt1, active compounds read low 0.992 | S. cerevisiae deletion strains, locus YHR129C, strain ARP1, active compounds read low 0.987 | S. cerevisiae deletion strains, locus YHR200W, strain rpn10, active compounds read low 0.974 | S. cerevisiae deletion strains, locus YIL066C, strain RNR3, active compounds read low 0.996 | S. cerevisiae deletion strains, locus YIL073C, strain SPO22, active compounds read low 0.946 | S. cerevisiae deletion strains, locus YIL125W, strain kgd1, active compounds read low 0.984 | S. cerevisiae deletion strains, locus YIR030C, strain dcg1, active compounds read low 0.991 | S. cerevisiae deletion strains, locus YJL095W, strain BCK1, active compounds read low 1 | S. cerevisiae deletion strains, locus YJL134W, strain LCB3, active compounds read low 0.992 | S. cerevisiae deletion strains, locus YJL168C, strain set2, active compounds read low 0.987 | S. cerevisiae deletion strains, locus YJL187C, strain SWE1 (second series), active compounds read low 0.991 | S. cerevisiae deletion strains, locus YJR043C, strain POL32, active compounds read low 0.979 | [3] 0.998 | S. cerevisiae deletion strains, locus YKL009W, strain mrt4, active compounds read low 0.965 | S. cerevisiae deletion strains, locus YKL068W, active compounds read low 0.992 | S. cerevisiae deletion strains, locus YKL085W, strain MDH1 (second series), active compounds read low 0.987 | S. cerevisiae deletion strains, locus YKL085W, strain MDH1, active compounds read low 0.987 | S. cerevisiae deletion strains, locus YKL190W, strain CNB1, active compounds read low 0.997 | S. cerevisiae deletion strains, locus YKR001C, strain vps1, active compounds read low 0.976 | S. cerevisiae deletion strains, locus YLR039C, strain RIC1, active compounds read low 0.972 | S. cerevisiae deletion strains, locus YLR058C, strain SHM2, active compounds read low 0.992 | S. cerevisiae deletion strains, locus YLR102C, strain apc9, active compounds read low 0.99 | S. cerevisiae deletion strains, locus YLR262C, strain YPT6, active compounds read low 0.997 | S. cerevisiae deletion strains, locus YLR268W, strain sec22, active compounds read low 0.989 | S. cerevisiae deletion strains, locus YLR330W, strain CHS5, active compounds read low 0.99 | S. cerevisiae deletion strains, locus YLR342W, strain FKS1 (second series), active compounds read low 0.963 | S. cerevisiae deletion strains, locus YLR371W, strain rom2, active compounds read low 0.991 | S. cerevisiae deletion strains, locus YLR418C, strain cdc73, active compounds read low 0.985 | S. cerevisiae deletion strains, locus YML016C, strain PPZ1, active compounds read low 0.985 | S. cerevisiae deletion strains, locus YML032C, strain rad52, active compounds read low 0.978 | S. cerevisiae deletion strains, locus YML124C, strain tub3, active compounds read low 0.989 | S. cerevisiae deletion strains, locus YMR078C, strain ctf18, active compounds read low 0.983 | S. cerevisiae deletion strains, locus YMR223W, strain ubp8, active compounds read low 0.979 | S. cerevisiae deletion strains, locus YMR263W, strain SAP30, active compounds read low 1 | S. cerevisiae deletion strains, locus YMR307W, strain GAS1, active compounds read low 0.991 | S. cerevisiae deletion strains, locus YNL067W, strain RPL9B, active compounds read low 1.01 | S. cerevisiae deletion strains, locus YNL128W, strain TEP1, active compounds read low 1.03 | S. cerevisiae deletion strains, locus YNL153C, strain GIM3, active compounds read low 0.996 | S. cerevisiae deletion strains, locus YNL233W, strain BNI4, active compounds read low 0.989 | S. cerevisiae deletion strains, locus YNL250W, strain rad50, active compounds read low 0.984 | S. cerevisiae deletion strains, locus YNL271C, strain bni1, active compounds read low 0.991 | S. cerevisiae deletion strains, locus YNL298W, strain CLA4, active compounds read low 0.98 | S. cerevisiae deletion strains, locus YNL307C, strain MCK1, active compounds read low 0.981 | [4] 0.998 | S. cerevisiae deletion strains, locus YNR052C, strain pop2, active compounds read low 0.987 | S. cerevisiae deletion strains, locus YOL006C, strain TOP1, active compounds read low 0.986 | S. cerevisiae deletion strains, locus YOL012C, strain htz1 0.834 | S. cerevisiae deletion strains, locus YOL147C, strain pex11, active compounds read low 0.986 | S. cerevisiae deletion strains, locus YOR061W, strain CKA2, active compounds read low 0.991 | S. cerevisiae deletion strains, locus YOR069W, strain VPS5, active compounds read low 0.988 | S. cerevisiae deletion strains, locus YOR136W, strain idh2, active compounds read low 0.975 | S. cerevisiae deletion strains, locus YOR144C, strain elg1, active compounds read low 0.986 | S. cerevisiae deletion strains, locus YOR184W, strain ser1, active compounds read low 0.965 | S. cerevisiae deletion strains, locus YOR316C, strain cot1, active compounds read low 0.989 | [5] 1.04 | S. cerevisiae deletion strains, locus YPL241C, strain CIN2, active compounds read low 1 | S. cerevisiae deletion strains, locus YPR119W, strain clb2, active compounds read low 0.992 | S. cerevisiae deletion strains, locus YPR141C, strain kar3, active compounds read low 0.988 | S. cerevisiae deletion strains, locus YPR163C, strain tif3, active compounds read low 0.984 | S. cerevisiae deletion strains, locus YPR167C, strain met16, active compounds read low 0.981 | S. cerevisiae deletion strains, strain wtn01, active compounds read low 0.987 | S. cerevisiae strains, strain wild type, active compounds read low 1.02

CCCCc1ccc(C(=O)O)nc1
inactive: [1] 1.02 | S. cerevisiae deletion strains, locus YAL040C, strain CLN3, active compounds read low 0.992 | S. cerevisiae deletion strains, locus YCL061C, strain MRC1 (second series), active compounds read low 1 | S. cerevisiae deletion strains, locus YDR363W, strain ESC2, active compounds read low 1.02 | S. cerevisiae deletion strains, locus YER002W, strain NOP16, active compounds read low 1.05 | [2] 1 | [3] 1.07 | S. cerevisiae deletion strains, locus YNL175C, strain NOP13, active compounds read low 0.988 | S. cerevisiae deletion strains, locus YNL197C, strain WHI3, active compounds read low 1.01 | S. cerevisiae deletion strains, locus YNL224C, strain SQS1, active compounds read low 0.979 | [4] 1.02 | S. cerevisiae deletion strains, locus YOR083W, strain WHI5 (second series), active compounds read low 1.05 | [5] 1.03
